Results on 8 molecules are retold here after PubChem BioAssay (NCI).

Common to all, as to assay: NCI-60 one-dose screen, 48 h (100 = growth as untreated, 0 = no growth, -100 = all killed)
Common to all, as to conditions: 10 µM unless noted

Assay [1] relates to SK-MEL-2 melanoma.
The test system of assay [2] is EKVX NSCLC.
Assay [3] deals with SN12C renal.
In assay [4] the test system is TK-10 renal.
The test system of assay [5] is ACHN renal.
Assay [6] has as its system CAKI-1 renal.
Assay [7] relates to CCRF-CEM leukemia.
The test system of assay [8] is MOLT-4 leukemia.
Assay [9] concerns SR leukemia.
Assay [10] relates to OVCAR-8 ovarian.
For assay [11], the system named is OVCAR-5 ovarian.
Assay [12] relates to OVCAR-4 ovarian.
For assay [13], the system named is IGROV1 ovarian.
Assay [14] has as its system OVCAR-3 ovarian.
The test system of assay [15] is HS 578T breast.
Assay [16] concerns NCI/ADR-RES ovarian.
Assay [17] has as its system A498 renal.
Assay [18] concerns RPMI-8226 leukemia.
Assay [19] deals with SK-OV-3 ovarian.
Assay [20] relates to UO-31 renal.

The panel holds about 83,000 compounds, 20% with a hit somewhere; the sample as a whole holds those more often.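 Treatment: one concentration, 48 hours, 96-well format. Scoring: percent growth, with anything below 10 considered active.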 Values without a mark were called inactive. The source made the active and inactive calls.

Regarding `Cl.Fc1c[c-]c(-c2ccccn2)c(F)c1.[Pt].c1ccc(P(c2ccccc2)C([PH+](c2ccccc2)c2ccccc2)[PH+](c2ccccc2)c2ccccc2)cc1`, the growth in assay [1] is 7.06% (active); in [2], 20.8%; in [3], 11.2%; in assay [4], 24.3%; in [5] it was 17.5%; in assay [6], -1.81% (active). Further, the growth in assay [7] was 17.3%; in assay [8] it was 13.2%; in assay [9], 23.3%; in [10] it was 16.3%; in assay [11] it was 22%; in assay [12], 17.2%. The growth in [13] is 19.1%; in assay [14], 11%; in [15], 12%; in assay [16] it was 84.2%.

Regarding `CCCCCCCCN(CCCCCCCC)C(=N)c1ccnc2ccccc12`, the growth is -44.2% (active) in assay [1]; -63.4% (active) in assay [2]; -57.8% (active) in assay [3]; -16.4% (active) in [4]; -89.3% (active) in assay [5]; -86.1% (active) in assay [6]. In addition, the growth in assay [17] was -95.7% (active); in [7] it was -42.2% (active); in assay [8] it was -41.4% (active); in [9], -56.6% (active); in assay [18], -47.7% (active); in [10], -66.1% (active). The growth in assay [11] is -57.2% (active); in assay [12], -67.1% (active); in [19], -27.8% (active); in assay [13], -66.5% (active); in assay [14], -93% (active); in [15] it was -32% (active). The growth in assay [16] was -72.5% (active).

Regarding `C=C1C(=O)O[C@H]2[C@H]1CC/C(COC(=O)/C=C/C(=O)NCc1ccc(Cn3c(=O)sn(-c4ccccc4)c3=O)cc1)=C\CC[C@@]1(C)O[C@@H]21`, the growth in [1] is -13.6% (active); in [2], 52.3%; in assay [3] it was -43.7% (active); in [4], -38.6% (active); in assay [5], -47.3% (active); in assay [6] it was 35.5%. The growth in [17] is 97.1%; in [7], -30.6% (active); in [8], -27.7% (active); in assay [18], -32.6% (active); in assay [10], -0.571% (active); in [11], 35.4%. For the same molecule, the growth in assay [12] was 25.7%; in [19], 75.8%; in [13], -25.5% (active); in [16], 94.1%.

Turning to `C=C1C(=O)O[C@H]2[C@H]1CC/C(Cn1cc(CNCCc3c[nH]c4ccc(Cl)cc34)nn1)=C\CC[C@@]1(C)O[C@@H]21`, the growth in [1] is 52.3%; in assay [2], 84.1%; in assay [3], 58.6%; in assay [4], 0.209% (active); in assay [5], 54%; in assay [6], 48.2%. Also, the growth in assay [17] was 90%; in assay [7], -29.6% (active); in assay [8], 0.755% (active); in [18], 9.44% (active); in [10], 59.6%; in assay [11], 83.5%. Further, the growth in [12] is 41.7%; in assay [19] it was 72.6%; in [13] it was 2.11% (active); in assay [14], 11.9%; in [15], 83.4%; in [16] it was 102%.

For `CCOC(=O)C(O)C(O)(c1ccccc1)c1ccccc1` (centres undefined), the growth was 102% in assay [1]; 100% in assay [2]; 91.2% in [20]; 100% in [4]; 97.4% in [5]; 97% in [6]. In addition, the growth is 98.3% in assay [17]; 99.1% in assay [7]; 95.1% in [8]; 95% in [9]; 106% in [18]; 108% in assay [10]. Further, the growth was 90.4% in [11]; 111% in [12]; 97% in assay [19]; 100% in assay [13]; 108% in assay [14]; 108% in assay [15]. In addition, in assay [16], the growth was 102%.

On to `Cc1nn(Cc2ccccc2)cc1C(=O)Nc1sc2c(c1C(N)=O)CCC(=O)C2`, for which the growth in [1] is 74.5%; in [2], 54.9%; in assay [3] it was 15.5%; in assay [4], 15.5%; in assay [5] it was 5.29% (active); in [6] it was 5.49% (active). Besides, the growth in [17] is 108%; in assay [7] it was 9.5% (active); in [8], 16.5%; in assay [18] it was -6.08% (active); in [10] it was 20.3%; in assay [11], 73.8%. The growth in [12] was -7.95% (active); in [19] it was 116%; in [13], 33.5%; in assay [14] it was 9.48% (active); in assay [15] it was 28.8%; in assay [16], 72%.

As to `COc1ccc(/C=C2\COc3ccc(O)c(O)c3C2=O)c(OC)c1`, the growth in assay [1] is 90.7%; in assay [2] it was 85.3%; in [3] it was 33%; in [4], 22.5%; in [5], 56.2%; in [6], 36.6%. Moreover, the growth in [17] was 114%; in assay [7], 4.18% (active); in assay [8], 7.29% (active); in assay [9], 18.9%; in [11] it was 74.1%; in assay [12], 47.3%. In addition, the growth in assay [19] was 72.7%; in [13], 31.3%; in assay [14] it was 29.4%; in assay [15] it was 65.5%; in [16] it was 57.8%.

Take `COc1ccc(-c2nc3ncccn3c2/C=C/C(=O)c2cc(OC)c(OC)c(OC)c2)cc1`: the growth in assay [1] is 0.675% (active); in [2], 1.1% (active); in assay [3] it was 15.7%; in [4], 15.5%; in assay [5], 20.4%; in [6] it was -3.66% (active). In addition, the growth was -20.5% (active) in assay [17]; 1.32% (active) in assay [7]; 4.3% (active) in assay [8]; -2.39% (active) in [9]; -32.2% (active) in [18]; 9.62% (active) in [10]. In addition, the growth in assay [12] is 7.94% (active); in assay [19], -13.5% (active); in assay [13] it was 17.2%; in assay [14] it was -24.4% (active).
